Results on one molecule are retold here after ChEMBL document CHEMBL2218924, “A broad activity screen in support of a chemogenomic map for kinase signalling research and drug discovery” (Biochem J, 2013).

Assay [1] deals with T1, Serine/threonine-protein kinase TBK1 (Homo sapiens) (UniProt Q9UHD2).
T1 sequence (whole entry): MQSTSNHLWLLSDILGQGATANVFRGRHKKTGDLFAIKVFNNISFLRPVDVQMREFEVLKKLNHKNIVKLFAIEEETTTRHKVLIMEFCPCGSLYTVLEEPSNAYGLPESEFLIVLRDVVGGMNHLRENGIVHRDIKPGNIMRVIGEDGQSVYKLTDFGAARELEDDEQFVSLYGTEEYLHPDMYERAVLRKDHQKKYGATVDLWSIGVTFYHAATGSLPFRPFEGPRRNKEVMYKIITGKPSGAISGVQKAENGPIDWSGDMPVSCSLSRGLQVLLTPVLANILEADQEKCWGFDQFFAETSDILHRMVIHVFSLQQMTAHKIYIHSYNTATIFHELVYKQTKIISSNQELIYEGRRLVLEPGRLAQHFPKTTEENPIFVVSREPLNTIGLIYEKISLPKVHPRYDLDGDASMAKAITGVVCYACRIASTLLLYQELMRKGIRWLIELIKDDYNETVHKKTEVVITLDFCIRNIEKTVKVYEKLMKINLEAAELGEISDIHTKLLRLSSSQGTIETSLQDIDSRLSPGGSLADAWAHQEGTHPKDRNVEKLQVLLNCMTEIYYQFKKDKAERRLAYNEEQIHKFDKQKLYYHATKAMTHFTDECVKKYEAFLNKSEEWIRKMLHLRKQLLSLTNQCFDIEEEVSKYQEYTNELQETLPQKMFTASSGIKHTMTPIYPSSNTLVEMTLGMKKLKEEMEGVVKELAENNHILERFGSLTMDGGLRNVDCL
The conditions noted are these: at 1 µM.

The target in assay [2] is T1, Serine/threonine-protein kinase TBK1 (Homo sapiens). As to conditions: at 10 µM.
The target in assay [3] is T2, TGF-beta receptor type-1 (Homo sapiens) (UniProt P36897).
T2 sequence (whole entry): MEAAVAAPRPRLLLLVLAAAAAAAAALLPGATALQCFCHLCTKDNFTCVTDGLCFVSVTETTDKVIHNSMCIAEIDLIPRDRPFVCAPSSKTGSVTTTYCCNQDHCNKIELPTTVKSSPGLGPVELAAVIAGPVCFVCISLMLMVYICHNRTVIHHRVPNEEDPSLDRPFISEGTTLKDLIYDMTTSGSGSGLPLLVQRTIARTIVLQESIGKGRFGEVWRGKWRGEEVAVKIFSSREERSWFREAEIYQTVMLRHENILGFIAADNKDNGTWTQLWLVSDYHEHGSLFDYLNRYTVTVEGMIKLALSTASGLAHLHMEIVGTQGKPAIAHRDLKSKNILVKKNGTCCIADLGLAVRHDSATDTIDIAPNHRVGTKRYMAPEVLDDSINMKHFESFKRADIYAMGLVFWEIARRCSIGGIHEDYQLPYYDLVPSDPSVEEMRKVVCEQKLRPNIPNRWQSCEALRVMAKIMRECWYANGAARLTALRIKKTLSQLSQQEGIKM
As to conditions: at 1 µM.

Assay [4] concerns the target T2, TGF-beta receptor type-1 (Homo sapiens). The conditions noted are these: at 10 µM.
Assay [5] addresses Insulin-like growth factor 1 receptor (Homo sapiens) (UniProt P08069). The conditions noted are these: at 1 µM.
Assay [6] shares this target. The conditions noted are these: at 10 µM.
The target in assay [7] is T3, Inhibitor of nuclear factor kappa-B kinase subunit alpha (Homo sapiens) (UniProt O15111).
T3 sequence (whole entry): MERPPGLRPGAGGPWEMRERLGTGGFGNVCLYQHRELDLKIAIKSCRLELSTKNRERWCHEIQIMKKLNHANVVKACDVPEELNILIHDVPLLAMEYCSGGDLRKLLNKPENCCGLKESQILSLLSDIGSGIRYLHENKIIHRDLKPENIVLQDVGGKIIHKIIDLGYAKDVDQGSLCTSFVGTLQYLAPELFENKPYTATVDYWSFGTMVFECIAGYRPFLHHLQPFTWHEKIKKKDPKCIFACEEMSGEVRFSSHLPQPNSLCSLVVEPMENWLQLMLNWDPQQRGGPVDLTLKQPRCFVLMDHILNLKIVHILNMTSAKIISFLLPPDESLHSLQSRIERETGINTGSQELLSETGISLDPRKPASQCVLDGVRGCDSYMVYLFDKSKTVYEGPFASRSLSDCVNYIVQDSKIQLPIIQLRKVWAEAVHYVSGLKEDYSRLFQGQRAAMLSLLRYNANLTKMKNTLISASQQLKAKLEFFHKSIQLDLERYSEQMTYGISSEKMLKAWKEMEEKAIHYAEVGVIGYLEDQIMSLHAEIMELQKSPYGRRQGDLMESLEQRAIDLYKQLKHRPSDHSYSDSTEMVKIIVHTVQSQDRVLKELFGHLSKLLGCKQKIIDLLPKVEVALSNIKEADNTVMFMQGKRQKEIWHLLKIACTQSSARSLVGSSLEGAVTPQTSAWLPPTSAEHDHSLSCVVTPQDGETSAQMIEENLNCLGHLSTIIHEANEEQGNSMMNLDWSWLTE
As to conditions: at 10 µM.

Assay [8] deals with T4, Inhibitor of nuclear factor kappa-B kinase subunit beta (Homo sapiens) (UniProt O14920).
T4 sequence (whole entry): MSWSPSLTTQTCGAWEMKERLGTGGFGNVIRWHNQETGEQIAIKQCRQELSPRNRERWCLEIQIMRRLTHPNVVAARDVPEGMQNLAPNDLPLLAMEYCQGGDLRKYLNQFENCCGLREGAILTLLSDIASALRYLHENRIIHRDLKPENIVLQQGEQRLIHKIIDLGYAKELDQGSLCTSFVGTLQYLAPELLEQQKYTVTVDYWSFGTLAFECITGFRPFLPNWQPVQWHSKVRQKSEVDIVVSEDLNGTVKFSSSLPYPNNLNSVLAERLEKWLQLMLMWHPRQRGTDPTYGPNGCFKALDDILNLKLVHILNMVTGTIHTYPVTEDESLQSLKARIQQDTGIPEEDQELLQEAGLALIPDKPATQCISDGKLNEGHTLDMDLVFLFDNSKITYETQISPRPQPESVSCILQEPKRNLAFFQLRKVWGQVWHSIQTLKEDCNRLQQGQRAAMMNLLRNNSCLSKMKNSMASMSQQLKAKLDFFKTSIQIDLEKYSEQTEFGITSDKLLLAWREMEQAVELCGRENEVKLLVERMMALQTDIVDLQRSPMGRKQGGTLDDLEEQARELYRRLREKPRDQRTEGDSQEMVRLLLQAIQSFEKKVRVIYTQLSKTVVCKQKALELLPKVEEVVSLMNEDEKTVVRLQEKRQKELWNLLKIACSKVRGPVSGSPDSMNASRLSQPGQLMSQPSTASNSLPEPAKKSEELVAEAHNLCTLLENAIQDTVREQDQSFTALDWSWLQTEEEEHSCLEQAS
The conditions noted are these: at 1 µM.

For assay [9], the target named is T4, Inhibitor of nuclear factor kappa-B kinase subunit beta (Homo sapiens). As to conditions: at 10 µM.
Assay [10] concerns the target Insulin receptor (Homo sapiens) (UniProt P06213). The conditions noted are these: at 1 µM.

Sequence of Insulin-like growth factor 1 receptor (Homo sapiens) (P08069 31-736 limits assumed): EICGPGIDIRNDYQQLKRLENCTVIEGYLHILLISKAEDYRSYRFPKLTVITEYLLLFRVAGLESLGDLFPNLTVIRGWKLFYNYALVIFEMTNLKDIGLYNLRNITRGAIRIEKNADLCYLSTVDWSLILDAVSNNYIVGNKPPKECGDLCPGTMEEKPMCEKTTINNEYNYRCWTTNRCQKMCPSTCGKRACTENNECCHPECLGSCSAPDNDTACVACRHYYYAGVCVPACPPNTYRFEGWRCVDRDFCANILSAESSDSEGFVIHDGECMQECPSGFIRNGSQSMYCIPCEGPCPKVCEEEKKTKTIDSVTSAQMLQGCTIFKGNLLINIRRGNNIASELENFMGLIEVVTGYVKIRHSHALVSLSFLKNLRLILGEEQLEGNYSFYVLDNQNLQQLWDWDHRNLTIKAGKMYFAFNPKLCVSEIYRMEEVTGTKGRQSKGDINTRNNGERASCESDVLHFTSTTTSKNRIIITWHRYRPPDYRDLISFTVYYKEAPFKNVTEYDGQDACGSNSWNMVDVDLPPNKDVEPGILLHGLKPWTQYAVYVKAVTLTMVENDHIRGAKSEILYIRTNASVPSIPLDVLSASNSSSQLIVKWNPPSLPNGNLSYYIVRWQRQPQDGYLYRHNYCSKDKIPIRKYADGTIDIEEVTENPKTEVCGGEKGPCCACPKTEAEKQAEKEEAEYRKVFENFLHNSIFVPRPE
Sequence of Insulin-like growth factor 1 receptor (Homo sapiens) (P08069 741-1367 limits assumed): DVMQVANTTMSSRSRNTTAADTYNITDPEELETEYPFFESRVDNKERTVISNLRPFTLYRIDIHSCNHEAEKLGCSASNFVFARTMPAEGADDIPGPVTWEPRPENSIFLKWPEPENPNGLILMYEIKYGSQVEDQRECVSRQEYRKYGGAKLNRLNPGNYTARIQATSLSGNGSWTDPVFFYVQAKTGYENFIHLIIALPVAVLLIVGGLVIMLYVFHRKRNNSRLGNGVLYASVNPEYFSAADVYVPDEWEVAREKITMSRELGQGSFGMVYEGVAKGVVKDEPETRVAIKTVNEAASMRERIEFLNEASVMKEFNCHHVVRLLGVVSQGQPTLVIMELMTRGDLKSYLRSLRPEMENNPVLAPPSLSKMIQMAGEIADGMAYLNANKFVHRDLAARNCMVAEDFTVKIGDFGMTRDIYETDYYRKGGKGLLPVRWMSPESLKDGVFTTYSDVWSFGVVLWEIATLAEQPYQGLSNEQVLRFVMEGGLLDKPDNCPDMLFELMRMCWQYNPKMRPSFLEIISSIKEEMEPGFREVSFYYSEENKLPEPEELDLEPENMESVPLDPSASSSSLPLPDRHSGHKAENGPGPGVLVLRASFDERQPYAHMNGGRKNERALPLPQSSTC
Sequence of Insulin receptor (Homo sapiens) (P06213 28-758 limits assumed): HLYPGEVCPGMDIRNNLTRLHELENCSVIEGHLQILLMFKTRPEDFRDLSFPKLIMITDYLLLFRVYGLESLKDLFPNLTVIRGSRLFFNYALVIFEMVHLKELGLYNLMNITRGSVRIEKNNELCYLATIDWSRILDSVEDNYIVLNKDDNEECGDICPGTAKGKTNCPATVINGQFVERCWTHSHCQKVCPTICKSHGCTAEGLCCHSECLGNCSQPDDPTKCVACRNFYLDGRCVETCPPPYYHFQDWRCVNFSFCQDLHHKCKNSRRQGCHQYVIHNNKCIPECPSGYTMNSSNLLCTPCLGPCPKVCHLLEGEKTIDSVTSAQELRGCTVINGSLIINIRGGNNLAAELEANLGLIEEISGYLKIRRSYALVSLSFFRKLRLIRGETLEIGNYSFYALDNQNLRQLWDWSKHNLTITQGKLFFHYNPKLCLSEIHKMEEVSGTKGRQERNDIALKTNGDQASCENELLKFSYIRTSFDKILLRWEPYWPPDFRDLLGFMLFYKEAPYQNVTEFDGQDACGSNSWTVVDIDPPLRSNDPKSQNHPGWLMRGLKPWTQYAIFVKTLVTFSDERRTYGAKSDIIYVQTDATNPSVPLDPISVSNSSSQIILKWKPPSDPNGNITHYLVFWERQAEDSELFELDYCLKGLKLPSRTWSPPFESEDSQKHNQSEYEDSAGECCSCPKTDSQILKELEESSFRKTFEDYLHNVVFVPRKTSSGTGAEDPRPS
Sequence of Insulin receptor (Homo sapiens) (P06213 763-1382 limits assumed): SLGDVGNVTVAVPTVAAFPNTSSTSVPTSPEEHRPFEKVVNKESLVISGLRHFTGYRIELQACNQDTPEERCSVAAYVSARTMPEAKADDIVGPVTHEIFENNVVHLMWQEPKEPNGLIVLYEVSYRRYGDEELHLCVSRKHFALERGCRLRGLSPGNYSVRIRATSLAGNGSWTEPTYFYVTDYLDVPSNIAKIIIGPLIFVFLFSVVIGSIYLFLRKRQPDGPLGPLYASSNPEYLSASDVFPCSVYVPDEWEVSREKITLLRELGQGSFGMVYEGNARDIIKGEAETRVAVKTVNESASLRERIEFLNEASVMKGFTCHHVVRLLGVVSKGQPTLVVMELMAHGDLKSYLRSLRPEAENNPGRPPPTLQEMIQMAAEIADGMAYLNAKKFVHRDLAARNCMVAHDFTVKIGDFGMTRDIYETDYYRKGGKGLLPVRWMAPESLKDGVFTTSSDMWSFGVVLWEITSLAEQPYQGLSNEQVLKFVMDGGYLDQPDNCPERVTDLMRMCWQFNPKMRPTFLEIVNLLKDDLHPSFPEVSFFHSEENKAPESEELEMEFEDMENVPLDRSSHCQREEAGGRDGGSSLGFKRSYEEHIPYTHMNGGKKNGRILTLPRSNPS

As to `COc1ccc(C(=O)Nc2sc3c(c2C(N)=O)CCCC3)cc1OC`, the residual activity – broadly, the signal under treatment as a percentage of the control signal – was 72% in assay [1]; 71% in assay [2]; 71% in assay [3]; 92% in [4]; 87% in assay [5]; 88% in assay [6]. The residual activity in [7] stood at 113%; in [8] it was 99%; in [9], 88%; in assay [10], 105%.
